Data published in PubChem BioAssay (NCI).
“And” between values parts separate entries of the source, which are not always exact repeats. Identical values can stand only once. The panel holds about 79,000 compounds, 15% with a hit somewhere; the sample as a whole holds those more often. Where a structure was tested more than once in an assay, its records may differ in their call. The source made the active and inactive calls. Rule as the data show it: active = growth inhibition above about 70%; inactive = the rest. Where a SMILES comes first, the peptide text is derived from it.

Key:
[1] = NCI Yeast Anticancer Drug Screen. Data for the rad50 strain (AID 155);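 also: 0% = growth of vehicle-only cultures of the same strain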; settings: S. cerevisiae rad50 strain growth inhibition, stronger effect = higher value
Summary of the method: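 A DNA repair-deficient yeast mutant serves as the test organism; compound-induced growth inhibition is calculated against vehicle-treated cells.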

[2] = NCI Yeast Anticancer Drug Screen. Data for the mec2-1 strain (AID 157); settings: S. cerevisiae mec2-1 strain, stronger effect = higher value
Summary of the method: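 Growth inhibition is read against vehicle-treated controls after compound exposure of the mec2-1 yeast strain, which is defective in DNA damage repair or cell cycle control.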

[3] = NCI Yeast Anticancer Drug Screen. Data for the sgs1 mgt1 strain (AID 161);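 also: 0% = growth of cultures given vehicle only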; settings: S. cerevisiae sgs1 mgt1 strain, stronger effect = higher value
Summary of the method: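 This yeast growth screen uses a strain with defined DNA-repair lesions; compound-treated growth is compared with vehicle-treated growth.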

[4] = NCI Yeast Anticancer Drug Screen. Data for the cln2 rad14 strain (AID 165);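 also: 0% = growth equal to vehicle treated cultures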; settings: S. cerevisiae cln2 rad14 strain, stronger effect = higher value
Summary of the method: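 Growth inhibition, relative to vehicle-treated controls, is the read-out. The test organism is a yeast strain with defined genetic alterations, cln2 rad14.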

[5] = NCI Yeast Anticancer Drug Screen. Data for the bub3 strain (AID 167); settings: S. cerevisiae bub3 mutant strain, stronger effect = higher value
Summary of the method: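 Inhibition values come from growth of compound-treated mutant yeast normalised to vehicle-treated controls.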

[6] = NCI Yeast Anticancer Drug Screen. Data for the mlh1 rad18 strain (AID 175); settings: S. cerevisiae mlh1 rad18 strain growth inhibition, stronger effect = higher value
Summary of the method: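 Cells of a genetically altered yeast strain, deficient in DNA damage repair, were treated with compound. Their growth was then compared with that of vehicle-treated cultures to give inhibition.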

[7] = at 5.0 µM (retest, dose inferred, filed as 0.5)
[8] = at 50.0 µM (retest, dose inferred, filed as 5.0)

Measured: growth inhibition

CCC(C)[P+](c1ccccc1)(c1ccccc1)c1ccccc1 (stereo not drawn)
inactive: [1]; [7] 2% | [1]; [8] 36% | [1]; at 50.0 µM 62.9% and 33.3% | [2]; [7] 18% | [2]; [8] 60% | [2]; at 50.0 µM 66% and 29.6% | [3]; [7] -8% | [3]; [8] 23% | [3]; at 50.0 µM 53.9% and 19.9% | [4]; [7] -4% | [4]; [8] 25% | [4]; at 50.0 µM 58.1% and 36% | [5]; [7] -3% | [5]; [8] 30% | [5]; at 50.0 µM 57.8% and 36% | [6]; [7] 21% | [6]; [8] 54%
72.4% (active) and 53.9% (inactive): [6]; at 50.0 µM

CC(C)C(NC(=O)C(N)CCC(=O)O)C(=O)O (stereo not drawn) (H-Glu-Val-OH; configuration not given here)
inactive: [1]; [7] -3% | [1]; [8] 2% | [1]; at 50.0 µM 15.7% | [2]; [7] -1% | [2]; [8] 5% | [2]; at 50.0 µM 2.15% | [3]; [7] 0% | [3]; [8] 1% | [3]; at 50.0 µM -9.35% | [4]; [7] 5% | [4]; [8] 7% | [4]; at 50.0 µM 45% | [5]; [7] -1% | [5]; [8] 0% | [5]; at 50.0 µM -8.25% | [6]; [7] -3% | [6]; [8] 4% | [6]; at 50.0 µM 9.95%

Oc1cccc2c1-c1ccccc1C2
active: [1]; [8] 96% | [1]; at 50.0 µM 98.8% | [2]; [8] 92% | [2]; at 50.0 µM 98.9% | [3]; [8] 97% | [3]; at 50.0 µM 98.4% | [4]; [8] 83% | [4]; at 50.0 µM 96.8% | [5]; [8] 97% | [5]; at 50.0 µM 98.4% | [6]; [8] 98% | [6]; at 50.0 µM 98.1%
inactive: [1]; [7] -6% | [2]; [7] 1% | [3]; [7] -7% | [4]; [7] -4% | [5]; [7] 32% | [6]; [7] 9%

Cc1ccnc2c1c(=O)c1ccccc1n2C
inactive: [1]; [7] 0% | [2]; [7] 4% | [2]; [8] 28% | [2]; at 50.0 µM 60.2% | [3]; [7] -2% | [3]; [8] 35% | [3]; at 50.0 µM 68.9% | [4]; [7] -6% | [4]; [8] -3% | [4]; at 50.0 µM 46.2% | [5]; [7] -1% | [5]; [8] 12% | [6]; [7] 3% | [6]; [8] 55%
active: [1]; [8] 86% | [1]; at 50.0 µM 79.1% | [5]; at 50.0 µM 71.6% | [6]; at 50.0 µM 74.3%

CN(C)c1ccc(/C=C/c2ccc3ccccc3[n+]2C)cc1
active: [1]; [8] 98% | [2]; [8] 98% | [2]; at 50.0 µM 99% | [3]; [8] 97% | [4]; [8] 98% | [4]; at 50.0 µM 98% | [5]; [8] 99% | [5]; at 50.0 µM 84.2% | [6]; [8] 98% | [6]; at 50.0 µM 98.3%
inactive: [1]; [7] 1% | [1]; at 50.0 µM 53.4% | [2]; [7] 3% | [3]; [7] 11% | [3]; at 50.0 µM 46.2% | [4]; [7] 3% | [5]; [7] -9% | [6]; [7] -15%

CCC(C)(C)c1cc(O)c(C(C)(C)CC)cc1O
9.45% (inactive) and 91.8% (active): [6]; at 50.0 µM
0.35% (inactive) and 93.2% (active): [1]; at 50.0 µM
-22.4% (inactive) and 93.3% (active): [2]; at 50.0 µM
inactive: [1]; [7] 10% | [2]; [7] 3% | [2]; [8] 67% | [3]; [7] -3% | [4]; [7] 18% | [5]; [7] 23% | [6]; [7] 10%
active: [1]; [8] 88% | [3]; [8] 91% | [4]; [8] 84% | [5]; [8] 91% | [6]; [8] 81%
20.2% (inactive) and 92.3% (active): [5]; at 50.0 µM
-15.2% (inactive) and 84.8% (active): [4]; at 50.0 µM
11.3% (inactive) and 88% (active): [3]; at 50.0 µM

O=C1C=CC(=O)c2c1ccc1c3ccccc3n(Cc3ccccc3)c21
inactive: [1]; [7] 27% | [2]; [7] 38% | [3]; [7] 41% | [3]; at 50.0 µM 59% | [4]; [7] 19% | [4]; [8] 49% | [4]; at 50.0 µM 38% | [5]; [7] 52% | [6]; [7] 47% | [6]; at 50.0 µM 25.1%
active: [1]; [8] 84% | [1]; at 50.0 µM 73% | [2]; [8] 90% | [2]; at 50.0 µM 71.2% | [3]; [8] 90% | [5]; [8] 92% | [5]; at 50.0 µM 76% | [6]; [8] 90%

Fc1ccc(/C=C2\COCC3=C2NC(=S)NC3c2ccc(F)cc2)cc1 (stereo not drawn)
active: [1]; [8] 98% | [1]; at 50.0 µM 88.6% | [2]; [8] 99% | [2]; at 50.0 µM 93% | [3]; [7] 72% | [3]; [8] 99% | [3]; at 50.0 µM 91.2% | [4]; [8] 99% | [4]; at 50.0 µM 90.5% | [5]; [7] 77% | [5]; [8] 100% | [5]; at 50.0 µM 90.7% | [6]; [8] 98% | [6]; at 50.0 µM 90.7%
inactive: [1]; [7] 32% | [2]; [7] 28% | [4]; [7] 59% | [6]; [7] 26%

COc1ccc(/C=C/C(=O)CCN2CCN(CCC(=O)/C=C/c3ccc(OC)cc3)CC2)cc1
active: [1]; [8] 99% | [1]; at 50.0 µM 81.7% | [2]; [8] 99% | [2]; at 50.0 µM 90.7% | [3]; [8] 99% | [3]; at 50.0 µM 90.2% | [4]; [8] 99% | [5]; [8] 99% | [5]; at 50.0 µM 87% | [6]; [8] 98% | [6]; at 50.0 µM 91.5%
inactive: [1]; [7] 16% | [2]; [7] -15% | [3]; [7] -4% | [4]; [7] -20% | [4]; at 50.0 µM 29.9% | [5]; [7] -59% | [6]; [7] -5%

NNC(=O)c1ccc(NC(=O)CSc2nc3ccccc3s2)cc1
active: [1]; at 50.0 µM 92.7% | [2]; at 50.0 µM 79% | [3]; at 50.0 µM 96.2% | [5]; [8] 82% | [5]; at 50.0 µM 97.8% | [6]; [7] 86% | [6]; [8] 82% | [6]; at 50.0 µM 98.6%
inactive: [1]; [7] -4% | [1]; [8] 35% | [2]; [7] 6% | [2]; [8] 28% | [3]; [7] 9% | [3]; [8] 59% | [4]; [7] 0% | [4]; [8] 48% | [4]; at 50.0 µM 31.2% | [5]; [7] 52%

Cn1c2nc3ccccc3c-2cc2ccccc21
inactive: [1]; [7] 44% | [2]; [7] 27% | [3]; [7] 38% | [3]; at 50.0 µM 70% and 68.5% | [4]; [7] 41% | [4]; at 50.0 µM 60.5% and 59.4% | [5]; [7] 30% | [6]; [7] 48%
70.8% (active) and 68.2% (inactive): [5]; at 50.0 µM
active: [1]; [8] 85% | [1]; at 50.0 µM 84% and 85.2% | [2]; [8] 75% | [2]; at 50.0 µM 77.8% and 71.2% | [3]; [8] 83% | [4]; [8] 74% | [5]; [8] 83% | [6]; [8] 83% | [6]; at 50.0 µM 76.7% and 72.6%

O/N=C(\CC(O)(C(F)(F)F)C(F)(F)F)c1cccc(Cl)c1
inactive: [1]; [7] 13% | [2]; [7] 17% | [3]; [7] 10% | [4]; [7] 8% | [5]; [7] 14% | [6]; [7] 26%
active: [1]; [8] 80% | [1]; at 50.0 µM 91% | [2]; [8] 98% | [2]; at 50.0 µM 93.6% | [3]; [8] 97% | [3]; at 50.0 µM 92.8% | [4]; [8] 95% | [4]; at 50.0 µM 89% | [5]; [8] 97% | [5]; at 50.0 µM 90.5% | [6]; [8] 97% | [6]; at 50.0 µM 89.3%

Oc1ccc(/C=N/NC(=S)NN2CCOCC2)nc1
active: [1]; [8] 96% | [1]; at 50.0 µM 87% | [2]; [8] 95% | [2]; at 50.0 µM 90.1% | [3]; [8] 95% | [3]; at 50.0 µM 89% | [4]; [8] 91% | [4]; at 50.0 µM 80.8% | [5]; [8] 93% | [5]; at 50.0 µM 88.5% | [6]; [8] 95% | [6]; at 50.0 µM 87.8%
inactive: [1]; [7] 38% | [2]; [7] 36% | [3]; [7] 42% | [4]; [7] 20% | [5]; [7] 46% | [6]; [7] 42%

Cc1ccc(C(C)C)c2c1CN(CCN1COc3c(C(C)C)ccc(C)c3C1)CO2
inactive: [1]; [7] -3% | [1]; [8] 2% | [1]; at 50.0 µM -3.9% | [2]; [7] 0% | [2]; [8] 3% | [2]; at 50.0 µM 6.8% | [3]; [7] -3% | [3]; [8] -1% | [3]; at 50.0 µM -13.8% | [4]; [7] -4% | [4]; [8] 1% | [4]; at 50.0 µM -11.2% | [5]; [7] -1% | [5]; [8] -2% | [5]; at 50.0 µM -2.95% | [6]; [7] -1% | [6]; [8] 4% | [6]; at 50.0 µM -8.65%

OCc1ccccc1C(c1ccccc1)c1ccccc1
inactive: [1]; [7] 0% | [1]; at 50.0 µM 3.45% | [2]; [7] 9% | [2]; at 50.0 µM 64.7% | [3]; [7] -1% | [4]; [7] 8% | [4]; at 50.0 µM 5.85% | [5]; [7] 0% | [6]; [7] 6%
active: [1]; [8] 98% | [2]; [8] 99% | [3]; [8] 70% | [3]; at 50.0 µM 73% | [4]; [8] 98% | [5]; [8] 99% | [5]; at 50.0 µM 91% | [6]; [8] 94% | [6]; at 50.0 µM 84.1%

COc1ccc(/C=C2\C=Nc3ccccc32)cc1
inactive: [1]; [7] 12% | [1]; [8] -10% | [1]; at 50.0 µM 12.7% | [2]; [7] -3% | [2]; [8] 10% | [2]; at 50.0 µM -5.7% | [3]; [7] 0% | [3]; [8] -3% | [3]; at 50.0 µM 17.9% | [4]; [7] 28% | [4]; [8] 25% | [4]; at 50.0 µM 10.4% | [5]; [7] 18% | [5]; [8] 30% | [5]; at 50.0 µM 33.7% | [6]; [7] 12% | [6]; [8] 11% | [6]; at 50.0 µM 4.55%
